Test results reported in PubChem BioAssay (NCATS).
Values joined by “and” are separate entries in the source; they are usually repeats but may differ in a detail not shown here. Equal entries are not always repeated. Inconclusive results are not listed. Active and inactive are the calls of the source. Unless noted, the call rests on the fitted dose curve; in most records, active means well fitted curve in the direction sought with a large enough effect; inconclusive means small, poorly fitted or top-dose-only effect, or another doubt; inactive means no such curve, though single readings can be large; an effect the other way counts as inactive or inconclusive. Where a SMILES comes first, the peptide text is derived from it. The star is where a group is joined. Cbz = O=C(OCc1ccccc1)*

Legend:
[1] = molecular target: Cellular tumor antigen p53 (Homo sapiens) (UniProt P04637); assay: Primary qHTS for small molecule compounds that upregulate eGFP-tagged delta133p53alpha (in N-terminal) cells. (AID 2060322); details: NCI-H358 eGFP-delta133p53alpha fluorescence, 24 h; activation: active compounds read high;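 further: cells pre-induced with doxycycline then dosed without doxycycline; series mostly up to about 56 µM; 0% = DMSO vehicle and 100% = reference activator; nearly all actives have a fitted effect of over 75% in size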
Chain of Cellular tumor antigen p53 (Homo sapiens) (P04637 whole entry, looked up, the tested form may be a part): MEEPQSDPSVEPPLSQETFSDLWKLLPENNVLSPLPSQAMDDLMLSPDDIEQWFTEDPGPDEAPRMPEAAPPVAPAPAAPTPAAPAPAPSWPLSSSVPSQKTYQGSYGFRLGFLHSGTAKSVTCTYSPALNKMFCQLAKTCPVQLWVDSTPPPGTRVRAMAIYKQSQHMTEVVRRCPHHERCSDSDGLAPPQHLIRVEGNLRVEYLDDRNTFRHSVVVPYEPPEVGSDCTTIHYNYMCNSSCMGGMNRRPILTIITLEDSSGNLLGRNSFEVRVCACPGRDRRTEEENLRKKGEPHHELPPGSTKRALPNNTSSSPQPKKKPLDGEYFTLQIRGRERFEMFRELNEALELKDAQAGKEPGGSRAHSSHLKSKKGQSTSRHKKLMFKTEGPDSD
Outline: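 NCI-H358 cells pre-induced 24 h with 10 ng/ml doxycycline for eGFP-delta133p53alpha, plated dox-free and exposed 24 h at 37C to titrated compounds. Fixed, Hoechst-stained; gated GFP peak intensity by laser scanning cytometry, normalized to DMSO (0%) and 57.5 uM 5-azacytidine (100%).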

[2] = molecular target: Cellular tumor antigen p53 (Homo sapiens) (UniProt P04637); assay: Primary qHTS for small molecule compounds that upregulate eGFP-tagged delta133p53alpha (in C-terminal) cells. (AID 2060324);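 further: 0% = DMSO wells and 100% = 57.5 µM 5-azacytidine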
Outline: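 Doxycycline (100 ng/ml, 24 h) first induced the eGFP fusion in NCI-H358 C-terminal-tag cells. Washed-out cells then received titrated compounds for 24 h at 37 °C before paraformaldehyde fixation, Hoechst staining and cytometric GFP quantification.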

[3] = molecular target: Aldehyde dehydrogenase, mitochondrial (Homo sapiens) (UniProt P05091); assay: qHTS for Inhibitors of the Aldehyde Dehydrogenase Family (ALDH2) Validation screens (AID 2061302; active means well fitted inhibition curve with a large enough effect; title and protocol of this record describe different tests;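 further: plate controls were DMSO vehicle for no effect and maximal DPI positive control response for full effect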)
[4] = molecular target: Retinaldehyde dehydrogenase 3 (Homo sapiens) (UniProt P47895); assay: qHTS for Inhibitors of the Aldehyde Dehydrogenase Family (ALDH1A3) Validation screen (AID 2061312); further: on the % scale 0 is the no-effect control and ±100 the full control effect; nearly all actives have a fitted effect of over 45% in size

Fc1ccc(C(OCCCc2cnc[nH]2)c2ccc(F)cc2)cc1
inactive: activation [1] -45.7% | Potency [2] | Potency [3] | Potency [4]

CN(C)CCCN1c2ccccc2Sc2ccccc21
inactive: activation [1] 2.51% and 16.3% | Potency [2] | Potency [3] | Potency [4]

O=c1ccn([C@@H]2O[C@H](COP(=O)(O)OP(=O)(O)O)[C@@H](O)[C@H]2O)c(=O)[nH]1
inactive: activation [1] -29.5% | Potency [2] | Potency [3] | Potency [4]

CNc1ncnc2c1ncn2[C@@H]1O[C@H](CO)[C@@H](O)[C@H]1O
inactive: activation [1] 5.48% | Potency [2] | Potency [3] | Potency [4]

CCCCCCCCCCC(C)(C)C(=O)Nc1c(OC)cc(OC)cc1OC
inactive: activation [1] -40.6% | Potency [2] | Potency [3] | Potency [4]

NC(CCCP(=O)(O)O)C(=O)O (stereo not given)
inactive: activation [1] 34.5% | Potency [2] | Potency [3] | Potency [4]

CC(=O)OC(C)C[N+](C)(C)C (stereo not given)
inactive: activation [1] 10.7% and 1.73% | Potency [2] | Potency [3] | Potency [4]

CCn1c(=O)[nH]c2cc(Cl)c(Cl)cc21
inactive: activation [1] -55.4% | Potency [2] | Potency [3] | Potency [4]

Cn1ccnc1
inactive: activation [1] -23.6% | Potency [2] | Potency [3] | Potency [4]

OCC1NCC(O)C(O)C1O (stereo not given)
inactive: activation [1] -36.6% | Potency [2] | Potency [3] | Potency [4]

CCc1cccc2c3c([nH]c12)C(CC)(CC(=O)O)OCC3 (stereo not given)
inactive: activation [1] -0.565% and -1.6% | Potency [2] | Potency [3] | Potency [4]

CCN(CC)CC(=O)Nc1c(C)cccc1C
inactive: activation [1] -3.35% and -7.58% | Potency [2] | Potency [3] | Potency [4]

CC(C)[C@H](NC(=O)OCc1ccccc1)C(=O)N[C@H](C=O)Cc1ccccc1 (Cbz-Val-Phe-aldehyde)
inactive: activation [1] -5.34% | Potency [2] | Potency [3] | Potency [4]

COC(=O)C(C)(N)Cc1ccc(O)cc1 (stereo not given)
inactive: activation [1] -5.7% | Potency [2] | Potency [3] | Potency [4]

C=CCc1ccccc1OCC(O)CNC(C)C (stereo not given)
inactive: activation [1] 2.82% and -28% | Potency [2] | Potency [3] | Potency [4]

CC(C)(C)[C@]1(O)CCN2C[C@H]3c4ccccc4CCc4cccc(c43)[C@@H]2C1
inactive: activation [1] -52.3% and -59.2% | Potency [2] | Potency [3] | Potency [4]

CC(=O)OCC1=C(C(=O)O)N2C(=O)[C@@H](NC(=O)Cc3cccs3)[C@H]2SC1
inactive: activation [1] 27.7% and 1.09% | Potency [2] | Potency [3] | Potency [4]

O=C(c1ccc(OCCCc2cnc[nH]2)cc1)C1CC1
inactive: activation [1] 6.88% | Potency [2] | Potency [3] | Potency [4]

C[N+]1(C)CCC(OC(=O)C(c2ccccc2)c2ccccc2)CC1
inactive: activation [1] -16.4% | Potency [2] | Potency [3] | Potency [4]

C[C@]12C[C@H](O)[C@H]3[C@@H](CCC4=CC(=O)CC[C@@]43C)[C@@H]1CC[C@@H]2C(=O)CO
inactive: activation [1] -5.02% and -5.37% | Potency [2] | Potency [3] | Potency [4]

CN(C)C(=O)Oc1cccc([N+](C)(C)C)c1
inactive: activation [1] -10.7% and -13.7% | Potency [2] | Potency [3] | Potency [4]

COc1cc(CC(=O)O)ccc1O
inactive: activation [1] -3.12% | Potency [2] | Potency [3] | Potency [4]

CNc1ncnc2c1ncn2[C@H]1C[C@H](OP(=O)(O)O)[C@@H](COP(=O)(O)O)O1
inactive: activation [1] 3.4% | Potency [2] | Potency [3] | Potency [4]

CCC(=O)N1CCN(C(=O)c2ccccc2)CC1
inactive: activation [1] -16% | Potency [2] | Potency [3] | Potency [4]

C[N+]1(C)C2CC(OC(=O)[C@H](CO)c3ccccc3)CC1C1OC12 (stereo not given in full)
inactive: activation [1] 4.68% and -6.58% | Potency [2] | Potency [3] | Potency [4]

CN(C)C(N)=NCCC[C@H](N)C(=O)O
inactive: activation [1] -10.9% | Potency [2] | Potency [3] | Potency [4]

CC(C)[N+](C)(CCOC(=O)C1c2ccccc2Oc2ccccc21)C(C)C
inactive: activation [1] 18.6% and -22.6% | Potency [2] | Potency [3] | Potency [4]

S=C(S)OC1CC2CC1C1CCCC21 (stereo not given)
inactive: activation [1] -23.4% | Potency [2] | Potency [3] | Potency [4]

CC1CC2C3CCC4=CC(=O)C=C[C@]4(C)[C@@]3(F)[C@@H](O)C[C@]2(C)[C@@]1(O)C(=O)CO (stereo not given in full)
inactive: activation [1] -4.86% and -24.4% | Potency [2] | Potency [3] | Potency [4]

COC1(C2=NCCN2)COc2ccccc2O1 (stereo not given)
inactive: activation [1] -0.599% | Potency [2] | Potency [3] | Potency [4]

CC(C)Cc1ccc([C@H](C)C(=O)O)cc1
inactive: activation [1] -12.1% | Potency [2] | Potency [3] | Potency [4]

CNCCC(Oc1ccccc1OC)c1ccccc1 (stereo not given)
inactive: activation [1] -3.68% | Potency [2] | Potency [3] | Potency [4]

CO[C@H]1O[C@@H]2O[C@]3(C)CC[C@@H]4[C@@H](C)CC[C@H]([C@H]1C)[C@]24OO3
inactive: activation [1] -13% | Potency [2] | Potency [3] | Potency [4]

CNC(=O)[C@H]1O[C@@H](n2cnc3c(NCc4ccc(N)cc4)ncnc32)[C@H](O)[C@@H]1O
inactive: activation [1] -32.5% | Potency [2] | Potency [3] | Potency [4]

CC(=O)SCC[N+](C)(C)C
inactive: activation [1] -8.68% | Potency [2] | Potency [3] | Potency [4]
